High-throughput results from PubChem BioAssay.
aSyn 5UTR act – Activators working through SNCA 5'UTR binding (MLPCN); 300,000 compounds, 7.1% hits; AID 1814; activity score, % (tested at 7.5 µM), hits read low; alpha-synuclein 5'UTR reporter, activators screen; in the data active = activity score below about -60%
Numbers without * were called inactive. Only a sample is shown.

SMILES	aSyn 5UTR act
O=C1NC(=O)C(C(CC(=O)c2ccccc2)c2ccccc2)C(=O)N1 (centres undefined)	-65*
Cc1cccc(-n2c(/C=C/c3ccc([N+](=O)[O-])o3)nc3ccccc3c2=O)c1	-212*
C[C@H]1C[C@@H](C)C(=O)[C@@H]([C@H](O)CC2CC(=O)NC(=O)C2)C1	97
COc1ccc(O)c2c(=O)c3c(OC)cc4c(c3oc12)C1C=COC1O4 (centres undefined)	94
CN1C(=O)N(C)C(=O)C2(Cc3cc([N+](=O)[O-])ccc3N(C)C2c2ccccc2)C1=O (centres undefined)	-62*
O=c1c2ccccc2nc(/C=C/c2ccc([N+](=O)[O-])o2)n1-c1ccc(O)cc1	100
CCCCN=C[C@]12CCC(O)CC1(O)CCC1[C@@H]2CC[C@]2(C)[C@H](C3C=CC(=O)O3)CCC12O (some centres undefined)	96
c1ccc(CN2CCc3nc4ccccc4cc3C2)cc1	-171*
COc1cc2c(c(OC)c1OC)-c1ccc(O)cc1[C@@H](NC(C)=O)CC2	61
C[C@]12C=CC(=O)C=C1C=C[C@@H]1C2CC[C@]2(C)C(=O)CCC12 (some centres undefined)	-120*
Cc1ccc(-c2cc(-c3ccc(C)cc3)[n+](-c3ccccc3)c(-c3ccc(C)cc3)c2)cc1	76
C[C@H]1O[C@@H](OC2CC[C@]3(C=O)[C@H]4CC[C@]5(C)[C@@H](C6=CC(=O)OC6)CC[C@]5(O)[C@@H]4CC[C@]3(O)C2)CC2OC(C)(C)OC21 (some centres undefined)	96
CCN1C(=O)C(=C2C=C(C)OC(C)=C2)C(=O)N(CC)C1=S	-75*
O=C1NC(c2cccnc2)Nc2sc3c(c21)CCCC3 (centres undefined)	-98*
C[C@@H]1O[C@@H](O[C@H]2C[C@@H](O)[C@]3(CO)[C@H]4[C@H](O)C[C@]5(C)[C@@H](C6=CC(=O)OC6)CC[C@]5(O)[C@@H]4CC[C@]3(O)C2)[C@H](O)[C@H](O)[C@H]1O	114
CCCCCCn1c(=O)c(C(=O)Nc2cnccn2)c(O)c2ccccc21	67
CCCCCn1c(=O)c(C(=O)Nc2ccccn2)c(O)c2ccccc21	65
O=C1Nc2ccccc2/C1=C/c1nc2ccccc2c(=O)n1-c1ccc(O)cc1	-77*
O=C(NC1(C(F)(F)F)Oc2ccc(Cl)cc2O1)N1CCC2(CC1)OCCO2 (centres undefined)	-73*
CC(C)c1ccc(N2C(=O)NC(=O)/C(=C\C=C\c3ccco3)C2=O)cc1	-70*
O=C(Nc1cccc(Cl)c1)c1c(O)c2c(n(Cc3ccco3)c1=O)CCCC2	-87*
COc1cccc(OCc2cc(C(=O)N3C[C@H]4C[C@@H](C3)c3cccc(=O)n3C4)no2)c1	-174*
CCOC(=O)c1ccc(NC(=O)C2C3C=CC(O3)C2C(=O)O)cc1 (centres undefined)	-77*
CC(=O)Nc1ccc(OC(=O)N2CCCCC2)cc1	69
O=C(c1cc2c(s1)-c1ccccc1OC2)N1CCC2(CC1)OCCO2	-129*
SMILES	aSyn 5UTR act
CCN1C(=O)C(=Cc2ccc(C)s2)C(=O)N(CC)C1=S	-158*
CCN1/C(=C\C=C\C2=[N+](CC)c3ccccc3C2(C)C)C(C)(C)c2ccccc21	104
C/C=C(\C)C(=O)OC1C(C)=C2C(C1OC(=O)CCCCC)C(C)(OC(C)=O)CC(OC(=O)CCC)C1(O)C2OC(=O)C1(C)O (centres undefined)	108
CC(=O)Nc1ccccc1C(=O)OCC(=O)c1ccc2c(c1)OCCO2	-62*
CN1C(=O)C(Cc2ccc(OCc3ccccc3)cc2)C(=O)N(C)C1=O	-105*
CC(Cc1ccccc1)NC(=O)c1ccc(N)cc1 (centres undefined)	-110*
COc1ccc(-[n+]2c(-c3ccccc3)cc(-c3ccccc3)cc2-c2ccccc2)cc1	81
CC(C)n1c(O)c(C2c3cc(Cl)ccc3Oc3[nH]c(=O)n(C(C)C)c(=O)c32)c(=O)[nH]c1=O (centres undefined)	-88*
CCOc1ccc(-c2c(C)n(-c3ccc(OCC)cc3)c3[n+]2CCCCC3)cc1	62
CN(C)C(=O)Oc1ccc2c(c1)O/C(=C\c1cccc(Cl)c1)C2=O	-72*
O=C1NC(=O)N(c2ccccc2)C(=O)/C1=C\C=C\c1ccccc1	-119*
CC(=O)c1ccc(OC(=O)N(C)c2ccccc2)cc1	-66*
O=C(CSc1ccccc1)N1CCC2(CC1)OCCO2	-92*
CCC(C)c1ccc(N2C(=O)NC(=O)/C(=C/c3cccn3CCOc3ccc(C)cc3)C2=O)cc1 (centres undefined)	-65*
Cc1cc(C(=O)N=Nc2c(O)n(C)c3ccccc23)c(C)o1	-180*
Cc1ccc(N2C(=O)NC(=O)/C(=C/c3cnn(-c4ccc(C)cc4)c3)C2=O)cc1	-72*
Cc1nc2cc(-c3cccc(F)c3)nn2c(C)c1CCC(=O)N1CCC2(CC1)OCCO2	77
O=c1[nH]c(=S)[nH]c(O)c1N=Nc1ccc(OC(F)F)cc1	-92*
COC(=O)C[C@]1(C(=O)OC)CN(C#N)N(c2ccc(Cl)cc2)C12c1ccccc1-c1ccccc12	96
COc1ccc(C(=O)N/N=C/C23CC[C@@H](O)CC2(O)CC[C@@H]2[C@@H]3CCC3(C)C(C4=CC(=O)OC4)CCC23O)cc1 (some centres undefined)	89
CN(C)c1ccc(-[n+]2c(-c3ccccc3)cc(-c3ccccc3)cc2-c2ccccc2)cc1	84
CN(C)C(=O)Oc1ccc(C(=O)c2ccccc2)cc1	-68*
